An excerpt weighted towards active compounds, which were near 3.7% of everything screened.
CHT block – inhibitors of human choline transporter CHT; AID 488975; B-score at 10 µM; Q9GZV3; actives 0.86% (n = 310,000); CHT-expressing cells, membrane potential dye, choline response; active compounds read low;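 active means B-score over 3 SD under the library average, and starting fluorescence ratio not unusually high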;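 further: choline stimulus applied at its EC90 after an EC20 pre-addition; B-score computed on integrated fluorescence ratio after choline addition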
Target sequence (Q9GZV3 whole entry, looked up): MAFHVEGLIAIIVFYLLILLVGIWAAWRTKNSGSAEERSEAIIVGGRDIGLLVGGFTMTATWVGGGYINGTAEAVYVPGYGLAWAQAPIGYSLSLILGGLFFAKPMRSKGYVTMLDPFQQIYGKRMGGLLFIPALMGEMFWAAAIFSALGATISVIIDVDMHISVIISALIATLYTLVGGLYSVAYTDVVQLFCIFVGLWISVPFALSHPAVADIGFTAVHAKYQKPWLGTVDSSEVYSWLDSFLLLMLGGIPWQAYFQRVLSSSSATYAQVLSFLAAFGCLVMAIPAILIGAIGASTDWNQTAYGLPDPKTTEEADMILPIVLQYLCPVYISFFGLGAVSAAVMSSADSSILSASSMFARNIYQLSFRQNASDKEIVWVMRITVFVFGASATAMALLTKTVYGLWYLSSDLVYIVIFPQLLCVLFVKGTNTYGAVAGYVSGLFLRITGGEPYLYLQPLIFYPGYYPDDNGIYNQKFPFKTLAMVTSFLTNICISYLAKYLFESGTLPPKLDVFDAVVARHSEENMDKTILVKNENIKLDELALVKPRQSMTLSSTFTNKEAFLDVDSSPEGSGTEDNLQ
ANO1 block – blocks the mouse calcium-activated chloride channel TMEM16A. AID 588511. Q8BHY3. actives 1.2% (n = 310,000). HEK293 TMEM16A/YFP iodide influx fluorescence, ionomycin. normalized B-score (activity score, 25-100; higher = stronger inhibition) at 10 µM;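 active means ratio plate-corrected score three or more library SD toward inhibition, starting fluorescence score within five deviations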;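 further: score derived from kinetic fluorescence span divided by baseline fluorescence per well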
Kir21 block – blocks the mouse Kir2.1 inward-rectifier potassium channel. B-score at 10 µM. P35561. HEK293-Kir2.1, FluxOR thallium flux fluorescence; active compounds read low. actives 0.85% (n = 310,000);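 active means fluorescence ratio B-score at or below minus 3 SD of library scores, with starting-brightness B-score within 2 SD, cut at about -4.2 in these data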;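 further: channel flux triggered by added potassium and thallium sulfate stimulus; B-score of peak minus minimum fluorescence over baseline after thallium stimulus; more negative B-score means stronger Kir2.1 block with less thallium influx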
TMEM16A act – activates or potentiates the mouse TMEM16A chloride channel; Q8BHY3; HEK293 TMEM16A/YFP-H148Q/I152L, iodide quench fluorescence; active compounds read low; B-score at 10 µM; actives 0.3% (n = 340,000); AID 623877;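 active means fluorescence-ratio B-score plate-corrected deviation score at least 3 library SD below zero, with starting fluorescence score within 5 deviations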;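 further: channel opened by trigger with iodide after compound preincubation; score built on the fluorescence ratio of max minus min over baseline; more negative score means more quench and so TMEM16A activation or potentiation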
GPR7 antagonist – human neuropeptides B/W receptor 1 antagonism; actives 1.1% (n = 290,000); P48145; inhibition, % at 4.4 µM; GPR7-expressing cells, fluorescence antagonist assay; in the data active means inhibition above about 16%, passing the limit was not always enough;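 further: cells stimulated with the agonist NPW; 0% = agonist with vehicle and 100% = vehicle without agonist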
CHT PAM – allosteric activators of human choline transporter CHT | Q9GZV3 | CHT-expressing cells, membrane potential dye, choline EC20; active compounds read high; LV-AA mutant CHT in HEK293 cells | B-score at 10 µM | actives 0.49% (n = 310,000) | AID 488977;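 active means initial fluorescence not abnormally high and integrated response B-score, plate-corrected, over 3 SD above library mean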
GPR7 antag cf – confirmation of human GPR7 antagonists | shares compounds with GPR7 antagonist | GPR7-expressing cells, calcium fluorescence antagonist mode | inhibition, % at 4.4 µM | actives 52% (n = 2,400) | AID 1952; in the data active means inhibition above about 24%;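 further: stimulated with the GPR7 agonist NPW; 0% = agonist plus vehicle and 100% = vehicle alone without agonist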
MCHR1 antagonist – antagonizes human MCHR1, a GPR7 antagonist counter-screen. shares compounds with GPR7 antagonist. MCHR1-expressing cells, fluorescence antagonist assay. inhibition, % at 4.4 µM. actives 62% (n = 2,400); in the data active means inhibition above about 22%;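 further: 0% = vehicle with agonist and 100% = vehicle without agonist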
* hit, by the source's call; i = inactive; . = no result shown; ! = not confirmed by another sample.

SMILES	CHT block	ANO1 block	Kir21 block	TMEM16A act	GPR7 antagonist	CHT PAM	GPR7 antag cf	MCHR1 antagonist
CCCCc1ccc(NC(=S)NCc2ccccc2OC)cc1	i	i	-0.31	i	18.5	i	.	.
O=C(COC(=O)[C@H](Cc1ccccc1)NC(=O)c1cccs1)Nc1c(Cl)cccc1Cl	i	i	0.4	i	23.2*	i	19.9	31.6*
CC[n+]1c(/C=C/N(C)c2ccccc2)n(-c2ccccc2)c2ccc(-c3nc4ccccc4s3)cc21	i	i	-6.97*	i	84.5*	i	94.6*	88.5*
CC(O)CN(C)CC/C=C1/c2ccccc2CSc2ccccc21 (stereo not given)	i	i	-1.72	i	22.1*	i	17.3	17.5
O=C(CCCC(=O)N1CCN(c2ccccc2F)CC1)N1CCN(c2ccccc2F)CC1	i	i	0.56	i	-7.7	i	.	.
O=C(CN1C(=O)CSc2ncccc21)Nc1cccc(Cl)c1	i	i	-0.63	i	2.5	i	.	.
Cc1nc(C(=O)Nc2ccc(Cl)cc2)nn1-c1ccc([N+](=O)[O-])cc1	i	i	0.63	i	30.5*	i	3.8	6.8
COc1ccc(C(=O)N(C)Cc2ccc(C)o2)cc1OC1CCN(C(C)=O)CC1	i	i	1.18	i	23.2*	i	1.1	36.3*
COC(=O)C(NC(=O)c1ccccc1C)(Nc1ncc(S(=O)(=O)c2ccc([N+](=O)[O-])cc2)s1)C(F)(F)F (stereo not given)	i	i	0.34	i	34.5*	i	41.1*	36.9*
COc1ccc(NC(=S)N2CCC(N(C)CC3CCCO3)CC2)cc1Cl (stereo not given)	i	i	-1.19	i	-5.9	i	.	.
N#CC1=C(N)Oc2cc(N)ccc2C1c1ccc(F)cc1F (stereo not given)	i	i	-4.72	i	34.1*	i	9.0	20.6
Clc1ccccc1Cc1noc(CN2CCCCC2CCc2ccccn2)n1 (stereo not given)	i	i	-0.61	i	-10.1	i	.	.
CC1=C(C(=O)OCc2ccccc2)C(c2ccccc2)NC(=O)N1CCCCCC(=O)O (stereo not given)	i	i	0.01	i	-5.6	i	.	.
CCCc1cc(=O)oc2cc(OC(C)C(=O)NCCCn3ccnc3)ccc12 (stereo not given)	i	i	-1.67	i	-4.3	i	.	.
Cc1ccc2cc(/C=N/NC(=O)CN3CCCCC3)c(Cl)nc2c1	i	i	-0.81	i	-4.8	i	.	.
O=C(NCC1CCCO1)C1CCN(CC2CCCCC2)CC1 (stereo not given)	i	i	1.02	i	-2.3	i	.	.
COC(=O)C(C)Sc1nc2c(cnn2-c2ccc(Cl)cc2)c(=O)[nH]1 (stereo not given)	i	i	-0.15	i	-1.8	i	.	.
Cc1cccc2cc(CN(CCCN(C)C)C(=S)NCCc3ccccc3)c(=O)[nH]c12	i	i	1.24	i	30.6*	i	48.7*	30.4*
Cc1onc(-c2ccccc2)c1C(=O)N(Cc1ccccc1)C(C)C	i	i	-0.4	i	-5.4	i	.	.
Cc1cc(C)c(CSc2ncc(-c3ccc([N+](=O)[O-])cc3)[nH]2)c(C)c1	i	i	1.7	i	41.6*	i	68.0*	83.2*
Nc1nn(-c2ccccc2)c(N)c1N=Nc1cccc(F)c1	i	i	0.53	i	1.3	i	.	.
Cc1ccc(S(=O)(=O)N/N=C/c2ccc(OC3CSC3)cc2)cc1	i	i	-0.96	i	33.6*	i	89.4*	83.7*
CN(C)CCCN1c2ccccc2Sc2ccc(Cl)cc21	i	i	-7.91*	i	34.6*!	i	45.6*	56.8*
CCCCN(C)CC(O)Cn1cc(/C=C/C(=O)c2ccc(C)cc2)c2ccccc21 (stereo not given)	i	i	-5.21*	i	37.0*	i	37.0*	35.9*
Cc1c(C(=O)N2CCOCC2)sc2ncnc(N3CCc4ccccc4C3)c12	i	i	1.3	i	-13.5	i	.	.

Screening data as filed in PubChem BioAssay.
